Our source for the log2 fold change values is the supplement of paper PMC10849652.

About 7,900 targets were measured; listed, in parts, are those with a hit and a random draw of the rest. About 0.6% of all pairs of compound and target were hits. Values without a mark were called inactive.

Chain of UniProt P23327 (P23327 whole entry, looked up): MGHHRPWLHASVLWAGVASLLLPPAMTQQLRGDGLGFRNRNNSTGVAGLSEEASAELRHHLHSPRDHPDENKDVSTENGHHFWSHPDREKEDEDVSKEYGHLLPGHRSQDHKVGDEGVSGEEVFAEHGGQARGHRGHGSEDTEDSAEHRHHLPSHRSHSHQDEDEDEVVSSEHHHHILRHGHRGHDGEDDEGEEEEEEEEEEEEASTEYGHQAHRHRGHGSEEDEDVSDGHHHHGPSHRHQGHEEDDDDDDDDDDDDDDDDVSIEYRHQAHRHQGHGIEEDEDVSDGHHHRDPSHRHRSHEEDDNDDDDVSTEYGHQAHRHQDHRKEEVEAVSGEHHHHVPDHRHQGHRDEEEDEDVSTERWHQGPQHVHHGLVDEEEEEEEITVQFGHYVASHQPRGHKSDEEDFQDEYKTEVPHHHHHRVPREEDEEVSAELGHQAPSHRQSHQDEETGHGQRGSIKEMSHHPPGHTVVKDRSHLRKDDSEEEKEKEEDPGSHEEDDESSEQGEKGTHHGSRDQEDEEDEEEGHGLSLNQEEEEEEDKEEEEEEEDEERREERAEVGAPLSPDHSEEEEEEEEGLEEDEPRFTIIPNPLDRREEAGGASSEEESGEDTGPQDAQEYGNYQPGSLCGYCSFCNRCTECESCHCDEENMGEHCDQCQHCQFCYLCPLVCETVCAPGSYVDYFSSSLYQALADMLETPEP
Chain of UniProt P29083 (P29083 whole entry, looked up): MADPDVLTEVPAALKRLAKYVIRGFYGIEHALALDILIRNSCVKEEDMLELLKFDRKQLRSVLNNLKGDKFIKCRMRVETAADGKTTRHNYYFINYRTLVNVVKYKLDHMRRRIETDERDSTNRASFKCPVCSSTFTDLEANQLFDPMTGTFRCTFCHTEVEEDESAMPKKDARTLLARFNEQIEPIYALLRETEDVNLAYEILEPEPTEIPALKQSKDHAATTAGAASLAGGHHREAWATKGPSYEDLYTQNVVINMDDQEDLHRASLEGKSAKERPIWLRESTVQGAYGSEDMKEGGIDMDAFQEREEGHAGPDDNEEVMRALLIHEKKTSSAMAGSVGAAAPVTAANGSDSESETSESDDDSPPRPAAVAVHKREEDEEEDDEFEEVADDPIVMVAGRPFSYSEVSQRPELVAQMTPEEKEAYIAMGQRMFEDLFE
Chain of UniProt Q8TEQ6 (Q8TEQ6 whole entry, looked up): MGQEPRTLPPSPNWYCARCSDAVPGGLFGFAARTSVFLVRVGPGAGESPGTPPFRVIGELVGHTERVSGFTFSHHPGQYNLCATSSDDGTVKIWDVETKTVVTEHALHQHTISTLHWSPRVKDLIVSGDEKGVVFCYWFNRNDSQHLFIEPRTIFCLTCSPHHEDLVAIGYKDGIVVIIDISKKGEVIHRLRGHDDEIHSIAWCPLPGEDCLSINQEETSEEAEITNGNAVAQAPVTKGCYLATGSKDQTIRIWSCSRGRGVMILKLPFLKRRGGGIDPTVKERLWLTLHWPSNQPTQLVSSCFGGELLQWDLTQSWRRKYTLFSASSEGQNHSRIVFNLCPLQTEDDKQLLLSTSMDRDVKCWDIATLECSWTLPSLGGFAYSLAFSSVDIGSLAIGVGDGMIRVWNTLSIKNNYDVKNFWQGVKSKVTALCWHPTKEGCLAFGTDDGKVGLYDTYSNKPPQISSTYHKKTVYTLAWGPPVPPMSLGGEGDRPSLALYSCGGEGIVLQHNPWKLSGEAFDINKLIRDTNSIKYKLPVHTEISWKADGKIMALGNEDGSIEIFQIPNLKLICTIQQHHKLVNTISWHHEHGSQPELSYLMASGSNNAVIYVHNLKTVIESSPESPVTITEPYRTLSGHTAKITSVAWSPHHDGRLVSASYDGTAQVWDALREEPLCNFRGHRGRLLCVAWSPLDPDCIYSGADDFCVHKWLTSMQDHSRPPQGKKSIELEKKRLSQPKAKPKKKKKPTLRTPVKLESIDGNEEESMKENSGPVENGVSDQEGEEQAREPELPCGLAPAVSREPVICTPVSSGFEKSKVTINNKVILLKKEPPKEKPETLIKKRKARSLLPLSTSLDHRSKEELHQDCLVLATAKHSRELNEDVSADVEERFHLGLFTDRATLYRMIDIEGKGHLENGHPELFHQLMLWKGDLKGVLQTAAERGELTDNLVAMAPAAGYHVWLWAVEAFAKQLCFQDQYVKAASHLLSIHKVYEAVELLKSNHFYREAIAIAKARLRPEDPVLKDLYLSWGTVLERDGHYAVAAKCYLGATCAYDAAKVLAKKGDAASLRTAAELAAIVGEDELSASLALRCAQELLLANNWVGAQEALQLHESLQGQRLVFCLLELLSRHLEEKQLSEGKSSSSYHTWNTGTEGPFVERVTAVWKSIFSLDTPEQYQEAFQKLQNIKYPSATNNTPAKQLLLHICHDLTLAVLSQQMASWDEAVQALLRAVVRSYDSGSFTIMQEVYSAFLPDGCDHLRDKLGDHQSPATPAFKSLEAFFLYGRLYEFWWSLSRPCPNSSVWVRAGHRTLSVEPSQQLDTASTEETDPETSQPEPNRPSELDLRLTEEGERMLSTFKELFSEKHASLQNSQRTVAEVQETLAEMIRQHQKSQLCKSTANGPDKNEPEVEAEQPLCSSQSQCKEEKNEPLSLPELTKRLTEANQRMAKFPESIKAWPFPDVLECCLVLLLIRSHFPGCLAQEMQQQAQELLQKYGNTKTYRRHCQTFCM
Chain of UniProt Q9UJY4 (Q9UJY4 whole entry, looked up): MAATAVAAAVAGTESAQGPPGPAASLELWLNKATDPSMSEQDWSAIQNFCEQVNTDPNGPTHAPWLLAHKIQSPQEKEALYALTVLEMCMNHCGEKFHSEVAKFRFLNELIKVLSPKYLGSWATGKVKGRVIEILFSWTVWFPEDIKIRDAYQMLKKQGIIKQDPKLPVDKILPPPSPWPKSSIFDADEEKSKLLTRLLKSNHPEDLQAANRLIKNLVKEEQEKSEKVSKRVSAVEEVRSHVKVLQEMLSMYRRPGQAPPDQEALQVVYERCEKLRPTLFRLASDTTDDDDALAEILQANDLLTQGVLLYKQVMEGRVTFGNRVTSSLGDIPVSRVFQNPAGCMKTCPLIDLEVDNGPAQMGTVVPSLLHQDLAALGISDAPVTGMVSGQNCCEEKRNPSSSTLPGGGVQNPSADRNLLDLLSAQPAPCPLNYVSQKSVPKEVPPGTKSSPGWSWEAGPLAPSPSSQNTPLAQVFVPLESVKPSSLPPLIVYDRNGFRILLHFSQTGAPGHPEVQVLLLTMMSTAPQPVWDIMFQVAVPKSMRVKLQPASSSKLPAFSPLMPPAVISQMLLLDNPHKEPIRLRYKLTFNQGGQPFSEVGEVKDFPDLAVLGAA
Chain of UniProt P52657 (P52657 whole entry, looked up): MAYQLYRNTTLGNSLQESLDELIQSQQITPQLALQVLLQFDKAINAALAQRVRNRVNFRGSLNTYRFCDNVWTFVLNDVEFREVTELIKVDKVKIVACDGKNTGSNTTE
Chain of UniProt O15228 (O15228 whole entry, looked up): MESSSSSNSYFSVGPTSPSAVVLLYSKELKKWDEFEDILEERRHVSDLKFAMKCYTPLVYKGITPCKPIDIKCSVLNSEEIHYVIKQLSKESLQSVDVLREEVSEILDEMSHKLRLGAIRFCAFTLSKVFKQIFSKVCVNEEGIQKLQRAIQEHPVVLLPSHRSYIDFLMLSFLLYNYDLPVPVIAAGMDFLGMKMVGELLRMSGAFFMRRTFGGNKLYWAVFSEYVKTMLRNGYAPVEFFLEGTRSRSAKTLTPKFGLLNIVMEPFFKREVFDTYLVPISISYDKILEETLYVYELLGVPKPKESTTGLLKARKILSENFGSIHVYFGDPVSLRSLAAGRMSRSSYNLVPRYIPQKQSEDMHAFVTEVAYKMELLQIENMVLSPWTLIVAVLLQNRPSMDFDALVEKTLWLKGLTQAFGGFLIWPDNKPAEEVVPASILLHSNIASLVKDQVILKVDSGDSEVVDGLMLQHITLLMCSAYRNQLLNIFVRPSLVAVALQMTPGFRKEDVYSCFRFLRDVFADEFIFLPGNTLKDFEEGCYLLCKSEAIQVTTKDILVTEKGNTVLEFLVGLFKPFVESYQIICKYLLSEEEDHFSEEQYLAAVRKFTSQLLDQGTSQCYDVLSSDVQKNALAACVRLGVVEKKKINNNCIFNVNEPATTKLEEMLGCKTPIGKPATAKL
Chain of UniProt Q02790 (Q02790 whole entry, looked up): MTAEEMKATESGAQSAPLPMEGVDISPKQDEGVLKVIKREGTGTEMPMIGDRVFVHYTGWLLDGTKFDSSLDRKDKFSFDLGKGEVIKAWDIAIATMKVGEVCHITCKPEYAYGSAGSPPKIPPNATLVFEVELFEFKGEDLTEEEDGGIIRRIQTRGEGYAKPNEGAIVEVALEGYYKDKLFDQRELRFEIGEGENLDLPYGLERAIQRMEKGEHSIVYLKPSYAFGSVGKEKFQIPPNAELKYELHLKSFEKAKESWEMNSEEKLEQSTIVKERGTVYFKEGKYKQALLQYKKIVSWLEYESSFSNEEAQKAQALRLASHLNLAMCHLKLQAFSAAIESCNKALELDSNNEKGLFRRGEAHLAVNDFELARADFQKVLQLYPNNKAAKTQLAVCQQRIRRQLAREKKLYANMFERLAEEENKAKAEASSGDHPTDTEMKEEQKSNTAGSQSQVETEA
Chain of UniProt O00458 (O00458 whole entry, looked up): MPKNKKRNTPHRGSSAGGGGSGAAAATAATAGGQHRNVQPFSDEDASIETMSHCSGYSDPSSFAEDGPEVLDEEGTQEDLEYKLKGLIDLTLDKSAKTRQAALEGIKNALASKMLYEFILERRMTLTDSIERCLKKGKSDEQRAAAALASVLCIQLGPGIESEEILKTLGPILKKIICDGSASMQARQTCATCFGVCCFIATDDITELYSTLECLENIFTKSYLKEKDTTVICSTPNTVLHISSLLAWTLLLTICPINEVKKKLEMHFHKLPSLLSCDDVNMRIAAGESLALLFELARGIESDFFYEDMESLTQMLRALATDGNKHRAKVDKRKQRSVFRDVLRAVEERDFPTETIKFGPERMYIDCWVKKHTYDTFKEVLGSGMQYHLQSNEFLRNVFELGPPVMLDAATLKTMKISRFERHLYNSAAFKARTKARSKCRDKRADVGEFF

Compound in this assay: CC(C)C1=C2N=C(C=C(N2N=C1)NCC3=CC=CC=C3)NCCCCCCN
Briefly: log2 fold change, soluble protein after heating vs DMSO (PISA); higher = thermal stabilisation; K562 cells, 10 uM, 30 min; active = over 0.2 and 3.5 SD of the protein, either way, in both replicates (recomputed). The gist of the method:
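K562 cells at 2×10^6 cells/mL were exposed to 10 μM compound for 30 min, then aliquots were heated for 3 min across 48°C-58°C, pooled, and extracted in PBS containing 0.5% NP-40 at 4°C. The supernatant after 21,000xg for 90 min was taken as soluble protein and measured by TMTpro 16plex LC-MS/MS with channel sums equalised. Thermal stability is reported relative to control samples, with values from duplicates. Fold changes are given on a log2 scale.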
For GNB2 (UniProt P62879), the log2 fold change is 0.022.
As for GTF2B (UniProt Q00403), the figure is -0.125; as for GTF2E1 (UniProt P29083), -0.147; as for GPX4 (UniProt P36969), 0.099.
The value for HMGB3 (UniProt O15347) was 0.068; that for GAPVD1 isoform 6 (UniProt Q14C86) was -0.278 (active).
The value for FNTB (UniProt P49356) was 0.074.
For FKBP4 (UniProt Q02790), the log2 fold change is -0.094.
The value for IFRD1 (UniProt O00458) was -0.035; that for IFT80 isoform 3 (UniProt Q9P2H3) was -0.113.
Regarding IFI30 (UniProt P13284), the log2 fold change was 0.087.
Take GALNT1 (UniProt Q10472): the log2 fold change was 0.048.
For FUBP3 (UniProt Q96I24), the log2 fold change was 0.15.
As for ICMT (UniProt O60725), the figure is -0.472 (active); as for GCC2 (UniProt Q8IWJ2), -0.075.
As for HIC2 (UniProt Q96JB3), the figure is -0.07; as for HRC (UniProt P23327), 0.074.
As for HSD17B12 (UniProt Q53GQ0), the figure is 0.22; as for HMGCR isoform 3 (UniProt P04035), 0.029; as for GOLPH3 (UniProt Q9H4A6), 0.31 (active).
With GEMIN5 (UniProt Q8TEQ6), the log2 fold change was -0.422 (active).
On to FUCA2 (UniProt Q9BTY2), for which the log2 fold change was -0.09.
HNRNPH1 (UniProt P31943): the log2 fold change is -0.427 (active).
Regarding GNPAT (UniProt O15228), the log2 fold change is -0.018.
For GOPC (UniProt Q9HD26), the log2 fold change was 0.046.
The value for HPCAL1 (UniProt P37235) was -0.081; that for GTF2A2 (UniProt P52657) was 0.051; that for GSK3A (UniProt P49840) was 0.011.
As for HBQ1 (UniProt P09105), the figure is 0.095; as for HOOK3 (UniProt Q86VS8), -0.138.
As for HEXA (UniProt P06865), the log2 fold change was -0.179.
Regarding GGA2 (UniProt Q9UJY4), the log2 fold change is -0.169.
The value for HNRNPC isoform 2 (UniProt P07910) was -0.197.
Take H2AFX (UniProt P16104): the log2 fold change was -0.008.
Turning to HDDC2 (UniProt Q7Z4H3), the log2 fold change was 0.074.
